# Calls of active or inactive are those of the source. How the source made its calls: active means hit-call score of the fitted dose curve at least 0.9, where 1 is the maximum; inactive means score below 0.9.
# Test: CCTE_Shafer_MEA_acute_per_burst_spike_number_mean: CCTE's Neural Acute Assay for Average Number of Spikes Per Burst, Shafer Lab (AID 2284015);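 further: hits are decreases in mean spikes per burst versus baseline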
# Procedure: CCTE_Shafer_MEA_acute assay is conducted using Axion Biosystems 48 well microelectrode array (MEA) plates and Maestro recording system. Each well of the MEA plate contains a grid of 16 microelectrodes embedded in the culture surface. Electrically active cells, such as neurons, can be cultured over the electrodes, and electrical activity in these cells can be recorded extracellularly. The spontaneous firing of neurons is captured from each electrode on a microsecond timescale providing both temporally and spatially precise data. […] The CCTE_Shafer_MEA_acute assay uses primary cultures of rat cortical neurons. As these cultures mature over time, neural networks develop functional activity and form cohesive networks in which electrical activity can be highly coordinated. Baseline 40-minute recordings are made on days post-plating 13 or 15, followed by a secondary 40-minute recording after chemical exposure.CCTE_Shafer_MEA_acute_per_burst_spike_number_mean is a component of the CCTE_Shafer_MEA_acute assay. It measures the average number of spikes (action potential firings) in a single-electrode burst (temporally-clustered group of spikes) during a recording in a microelectrode array (MEA) using Axion Biosystems Maestro 768 channel amplifier with the AxIS adaptive spike detector. The recordings before and after chemical treatment are used to calculate a percent change in the mean number of spikes per burst in each well.Data from the assay component CCTE_Shafer_MEA_acute_per_burst_spike_number_mean was analyzed into 1 assay endpoint. This assay endpoint, CCTE_Shafer_MEA_acute_per_burst_spike_number_mean, was analyzed in the negative analysis fitting direction relative to DMSO as the negative control and baseline of activity. Using a type of functional reporter, gain or loss-of-signal activity can be used to understand electrical activity.
# Spontaneous activity in the cortical cultures was recorded using an Axion Biosystems Maestro 768 channel amplifier and Axion Integrated Studios (AxIS) v1.8 (or later) software. The amplifier recorded from all channels simultaneously (gain = 1200 x; sampling rate = 12.5 kHz/channel): raw signals were filtered with a Butterworth band-pass filter (300-5000 Hz), which filters out slower local field potentials leaving only fast potentials, i.e., "spikes", arising from extracellular currents associated with action potentials (Pine 2006; Wheeler and Nam 2011). On-line spike detection of filtered signals was conducted with the AxIS adaptive spike detector, using a threshold of 8x the root mean squared (rms) noise on each channel. Any electrodes with rms noise levels greater than 5 uV were grounded (e.g., no data were recorded). Once grounded, an electrode was grounded for the duration of the experiment. All recordings were conducted at 37 C. Wells were deemed usable if on the day of the exposure >/= 10 electrodes were active (defined as >/= 5 spikes/min). On DIV 13 or 15, a minimum of three wells from one cortical culture preparation were treated with each compound (0.03-40 uM). Prior to recording baseline activity, each mwMEA plate was placed in the Maestro at 37 C and allowed to sit for 20 min while firing rates stabilized. Baseline activity (40 min) was recorded before the addition of each compound. An additional 40 min of spontaneous activity was recorded in the presence of each compound. Changes in network parameters relative to baseline were assessed following compound treatment.
SMILES,outcome,AC50
CCCCC(CC)CN1C(=O)C2C3C=CC(C3)C2C1=O (stereo not drawn),inactive,
CCCN(CCC)c1c([N+](=O)[O-])cc(C(F)(F)F)c(N)c1[N+](=O)[O-],inactive,
COC(=O)c1ccccc1C(=O)O,inactive,
O=C(O)c1ccccc1,inactive,
OB(O)O,inactive,
O=C(c1ccc(O)cc1O)c1ccc(O)cc1O,inactive,
CC(C)(C)[C@@H](O)[C@@H](Cc1ccc(Cl)cc1)n1cncn1,inactive,
O=C(c1ccccc1)C1CCCCC1,inactive,
CC(C)(c1ccc(O)cc1)c1ccc(O)cc1,inactive,
O=C(Nc1ccc([N+](=O)[O-])cc1Cl)c1cc(Cl)ccc1O,,0.292 µM (active)
CSC(=O)c1cccc2nnsc12,inactive,
N#CSCSc1nc2ccccc2s1,,20 µM (active)
CCNc1nc(N)nc(Cl)n1,inactive,
Oc1ccc(C(c2ccc(O)cc2)C(Cl)(Cl)Cl)cc1,inactive,
C=CCOC(Cn1ccnc1)c1ccc(Cl)cc1Cl (stereo not drawn),inactive,
C#CCOC(=O)[C@@H](C)Oc1ccc(Oc2ncc(Cl)cc2F)cc1,inactive,
CC(C)CCCCCCc1ccc(O)cc1,inactive,
Cc1nn(C)c(Oc2ccccc2)c1C=NOCc1ccc(C(=O)OC(C)(C)C)cc1,,3.08 µM (active)

# Source: PubChem BioAssay (EPA / NIEHS)
